In all, about 2,700 sequences were measured (“arbitrary fluorescence units”: median about 4,100, highest 2% from about 54,000 on). The full list was thinned out, with the highest values kept by preference.
The sequences below were run against T1, ETS1 (UniProt P14921) (assay: ETS1 binding intensity (PBM fluorescence) (arbitrary fluorescence units); higher = stronger binding). Conditions: ETS1 concentration 10 nM.
T1 sequence: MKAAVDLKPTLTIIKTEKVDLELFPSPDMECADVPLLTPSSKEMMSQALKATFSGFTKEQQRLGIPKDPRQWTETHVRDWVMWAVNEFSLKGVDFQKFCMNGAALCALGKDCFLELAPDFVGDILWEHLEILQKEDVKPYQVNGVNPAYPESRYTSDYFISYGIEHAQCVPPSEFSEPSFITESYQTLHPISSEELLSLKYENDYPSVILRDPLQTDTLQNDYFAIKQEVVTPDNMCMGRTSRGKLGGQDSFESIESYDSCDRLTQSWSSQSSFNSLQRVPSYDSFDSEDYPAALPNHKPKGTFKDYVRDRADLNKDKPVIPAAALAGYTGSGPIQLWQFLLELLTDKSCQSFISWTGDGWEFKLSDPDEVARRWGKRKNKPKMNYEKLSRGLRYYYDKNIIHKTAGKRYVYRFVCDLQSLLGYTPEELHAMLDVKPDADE
Method: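 gcPBM on wild-type 36-bp genomic probes with two neighbouring ETS1 sites (4-24 bp apart). Recombinant human ETS1 (10 nM) was detected with anti-ETS1 antibody fluorescence. Values are medians over 3 replicate spots. The probes sit in constant array flanks that are not printed.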

| Sequence | ETS1 binding intensity |
| --- | --- |
| TGAGGCGGTTTCCTCGGCGCCTTTTCCGGCAGCGGC | 1360 |
| GCGCCGCCTCAGTTCCGCGGCTTCCGGCCACAGAGT | 8030 |
| GTTTTCAGTTGCCTTCCGGTTTCCTGCTGTGATAAC | 15800 |
| TGCGCCCCGTGCTTCCTGCCATCCTGTGCTCTCTGC | 9740 |
| GGTGCTCACGGATGCTACGCTTGTTCCTGTCTCCTC | 370 |
| CAGCTAGGCTTCCTTCTCCTCCCTTCCTGTGCCTCC | 1100 |
| CGGGCGGAAAGGGAGCTAGAGCATTCTGGGAAATGG | 178 |
| CACGGTGATTTCCTGTAAACAACAGGAAATGTACAG | 22700 |
| GGCTGGGGCGGATGCCGGGGCTGTTCCGGGCCCTCC | 1230 |
| CTGGGGGTCCGGATGCTTTGCGTTTCCCAGCAGTTG | 1230 |
| CGTCACTTCCGGCGCCGCGTGAGGCCTTCCGGTGCC | 73900 |
| ACCCCCTGGCGGATGCTGTGTGTTTCCTGTGCTTAG | 3420 |
| CAACCGAAAACATCCCGTGCCGGAAGCGCGTCATCG | 4780 |
| CCCGGTAGCCGCCGGAAAACTTCCGCCGAGACCGGA | 4420 |
| CAGACTTCCGGGGTCGAGAACTACAACTTCCGACTT | 61700 |
| GCCACCGCCCCTTCCGGGTCCGGAACGGCTCCAGCT | 7050 |
| TGGCGGAGGCGCCGGAAGTTTTCCGGCTTTCTGCTG | 4500 |
| CGCCGCCGGAAGTGCCTGGCCTCACTTCCGGTCAGA | 37200 |
| GCGCCTGATTCACTTCCCTCTTCCGCTCTGAGGCGT | 4680 |
| CTCGCAGGCTTCCCGGCTGCAACTTCCGGCGCATGC | 14600 |
| CTCAACTTCCGGAGGCGGCAGACTTTTTCCGTCAAG | 36700 |
| CTCTAGGTCTAACATCCCTCGGAAGTTCGTGCAGCG | 175 |
| GCGGCTTGGGCCTTCCGGCTTTCCGTCCGCCGCGGC | 7060 |
| TCGGACCGGAAGGAGTTGTTGGCGCTTCCGGTGGCC | 15900 |
| CATTTACCACTTCCTGAGGTCATTTCCTGTTTTCTT | 25800 |

| Sequence | ETS1 binding intensity |
| --- | --- |
| TCAATTTCTCATTTCCCTGGAGGAAGCCCATAAAGT | 217 |
| CAATTGAGGAAACAGGACCAAAGACAGGAAATGGCT | 2860 |
| GGGCACTTCCGGGGCCGGCGCCCAGAGTTCCGGGAG | 46800 |
| CCCACTTCCGGCAACAAGATAGAGCACTTCCGTCAA | 77600 |
| GGGCGGGACTTCCGGCAAGGCGCGGAAGCGGCGGTA | 46400 |
| GGCTTCAGGATGCATTGACAATTAAAGGAAGTCAGA | 275 |
| GGGGCCACTTCCCGGGGCCAGGCAGGAAGCCCGCCC | 3870 |
| ACAGCATCCGGAGCGCCGACGCGGGACCGGAAGTGA | 26000 |
| CTTCCCTGGTAACATCCGGCATCCTGGGGCTGCCAA | 18800 |
| GTCACTTCCGGCAGCCGGAGGCAGCAGAGGAAGCCG | 71500 |
| CCTCCCGGAAGCCGCTGGCCCGCGCCGGAAAAGGTG | 7300 |
| TCGGGCCCTGGCTTCCGTCACTTCCGCCCGTGCCTG | 14700 |
| ACCAGGGCTGCTTCCTCACATTTCCGGTCCTGAAAA | 27700 |
| GGTCCGGAAGGGAGGAGAACACAAGCAGGATATAAC | 860 |
| ACGACGCAGCCACTTCCGATTCCGGTCGGAGCACCG | 8910 |
| GCCTTCAATTTCCGTAGGGAACCTTCCTCCCAGTGA | 6860 |
| CACCACTTCCTGTTTCTGAGTCATCAGGAAGGTAAT | 58900 |
| CGGGACCGGAAGTGACGCAGAGAAGTTTCCGGGACT | 56800 |
| CTGGGCCCTTCCTGCCAGGTTGCACTTCCTGATAGC | 8540 |
| GCGCTTCCGGGACGCAGGAGGCATCTGCATCCGGGG | 29000 |
| CCGGCACTTCCGGCAGGCCAGGGCACTTCCGGGACC | 58000 |
| GAGGTGGGGAGGAAGAGCTGCCGGAAGTAGGCGGTG | 5440 |
| GCACCAAGGGAAGTGGTTAAAACAGGAAGACCCGCT | 919 |
| CGCTGAACTTCCCGAGCTCGGGGTGGGATGTGGCCG | 734 |
| TGTTATTGGACAACTTCCAGGAAAACATCCTCAAGA | 273 |

| Sequence | ETS1 binding intensity |
| --- | --- |
| TGGTAACAGGCATTTCCGGTTTCCGGCCGGCTCCCT | 61800 |
| AAAGCGCATTGCGGATGGCAATTCCGGTGCGTCATT | 732 |
| CGCCGCATCCGGTAGCGAGAGTTCAACTTCCTGACT | 56600 |
| GAGAGGCAGGAAGAGAGCAGAGCCGGAAGCACAAGG | 2630 |
| GGGGACCGGAAGCCAGCGGCAACAACTTCCGGCGGG | 23100 |
| TTCTTCACAAGCGGATGTCACTTCCTGCCTGTGACA | 17200 |
| CAGCACGACTTCCTGGAGCGGGCCGGAAGTGACAAC | 21000 |
| GCCGAGGACACTTCCGCGGGCGGAACCTGCCGGCAC | 5200 |
| TTATTCTGTTTCCGGCAGTTTTACTTCCGTTTGTTT | 15900 |
| GCACCGGAAGTGACCGCCTCGCGGCTGCTTCCTCTC | 57700 |
| GAGGCGGGACTTCCTACAGCACTTCCGGCCAGAGCC | 26500 |
| CTTCGCCTTCCGCTGTGAATAATAGCTTCCTGAGGC | 10100 |
| ACATAAGACATGAGGATGTCTTCCTGACTTGCGTCC | 208 |
| GGCCGCTTCCGAGCGCCGCCAACCGCTTCCGGGTTC | 5250 |
| GGCAAAAACCCACATCCTCTTCCGCTGGCTCCACCT | 8480 |
| ACAACTTCCTGTTACACAAGACAGGTATTTCCTCAT | 59800 |
| TGTGATTTTCCATCCTGCCATTTCCTGGCACCCAGA | 4620 |
| CTCTTGGCAACATCCGGTCACATCCCCTCCGCTATT | 60900 |
| ACTTGACATTTCCTGCCTCCTGTTTCCTCATCACTC | 22500 |
| TCTACTTCCGGTTTGCCTGTGAATTCTTTCCTGGGC | 153000 |
| TGAAGGCTTCCGCCAAGGTGAGGGGCTTCCTCTGGG | 9460 |
| GTAATACTTCGGGGAAATGCAGGATGCAGCTGCTGC | 243 |
| GGTCCGGAAACGGGACAGAAGGCCCACCTTCCTCCC | 8480 |
| TGCAAAGCATCCTGGGTGCCAGGCTTCCTGGGGCTT | 1890 |
| AACGTCCAGGAGGAAGTCAATTTCCTGGCCCTCAAT | 5100 |

| Sequence | ETS1 binding intensity |
| --- | --- |
| TGATTTCCGCTTTCTCCCCAGTGATTGCTTCCTTCA | 68300 |
| CCATTCATTTCCTGCCTCCCCGAGTTCCGGCTGCGG | 35800 |
| CGGGACAGGAAGTGTGGACAGGCTCCTTCCTGTTTG | 15000 |
| GCTGCAACTTCCGGTGCGCTAGCCGGAAACGCGGGT | 78200 |
| CAACTTGTCGGAGCGGAACTTCCGGCGTCCTCCCTG | 22800 |
| AGCCCCACCATTTCCTGTGACTTCCTGGAGCCTGGC | 25600 |
| GGGTCTTCCGGCCCTCTCGAAAATCATTTCCGGCAT | 22500 |
| GAGCGGAAGTGGAAAAGACTAACTTCCGGCCTCGGG | 30600 |
| CTCTGTGACTTCCTGGAGACTCACTTCCTAGATGAG | 11300 |
| GCGGTTACTTCCGGTCACTTTCGCCGGAACCTGACT | 86200 |
| GACACAACTTCCGGCTTCTGGCGGCGGAAGAGGACA | 90100 |
| GGACAGGGACCGGATGGGAGGGGAAGTCGATGCTTG | 3430 |
| TGAGCTATTTGACTTCCGGTTTCCTGCCCCATTTAA | 63200 |
| CAACGGCAGCTTCCTGCGGCGCCGGAAACGCTTCAA | 12100 |
| TTCCACTTCCGGTCTTACCCGGCTACTTCCGCTGCT | 147000 |
| TGCCACCACACCAGGATGCTTCCGTCTTTGAAGGCA | 1030 |
| AGATCGCTGGCTTCCTGTGTTTTTCCTGGACTCAGG | 14800 |
| GCCTCACTTCCTGTGTTCAAGTGACAGGATGTGACA | 70700 |
| GGGTGCGGAAACGCGGCAGCCGCGGCCGGATGCTGC | 2710 |
| CGGACCGGAAGTTGGGGTGACGCAATTTCCGGCGCG | 54200 |
| CGGCCCTTCCATTTCCTGCCTTCCTGCCTGCATTTG | 24200 |
| GTCACTTCCGGCGCCCGCCTACACGCACTTCCGTTC | 88200 |
| CGAGGCGGTCGCGGAAGTAGAGGAAGCCTTCGCGGT | 686 |
| GACCGCAGGAAGGGACGCGGCCGCACTTCCGGCGAC | 8620 |
| CCCAGCTAAAGGAAGTCTGGCACTTCCTCTCCTCAA | 2990 |

| Sequence | ETS1 binding intensity |
| --- | --- |
| GGTGTTCCGGACCCGCGCGGTGCGGGGAGGAAGGCC | 1700 |
| AGCACTTCCTCAATTTCTGGCTCTACAGGATATTTC | 16100 |
| CGGCCTCTTCCGCGAGCCCGCGCGCCGGAAGTGGAA | 5440 |
| TCATCTCTCCTGCAGGAAGGAAGTCCTGCCTCCCAC | 315 |
| TATAAAACCATTTCCTTCTCTGGGAAATGAGATGTC | 3370 |
| AAGGGAATCTGGGAAATGTAGTTTCCTGCAATCCAG | 540 |
| TAGTTGTCCCTTCCTTAAGCACTTCCTGTTTGATCT | 11900 |
| AGAATGAGCTGCAGGAAGGCGGAAGCACTAGCGTGC | 421 |
| CCTCAGGATGGCATCAGCCTGTGACCACTTCCTGTG | 2200 |
| TGAAACAGGAAGTCAGCTTCACAGCAGGAAGCAGAC | 16400 |
| GACGGACACCCGTTTCCGCTTCCGGGTCACGCTTCT | 20900 |
| CAAACACATCCTGTTTGCACTTGACTTCCTGTTTTG | 37400 |
| CGGGAGCAGCGGAAGTCATTAACATCCGCGGTTGTG | 12500 |
| GCGCCACTTCCGGCAGCGAAGTCACTTCCGCGGAGG | 57600 |
| GCGCTTCGGGCCCTTCCGGCTTCCCGGGCCTCCCGG | 8330 |
| TGAGCGCCGTGCCTTCCGGGTTCCGCCCTCCTGGGT | 1430 |
| GGCGGCGACGGAAGTGAAGTCACTTCCGGGCTGGGG | 21300 |
| GTAACAGGAAGAAAATAATTTACCACATCCTTTATT | 975 |
| ACAACTTCCGGCTGTAAAGATGGCGGCTTCCTAGTG | 96400 |
| AGTCACACAGGAAATGGAGCCAGGGGATGTGCTCAA | 14800 |
| GCCGCGGCGGAAGAGGCTCGGGGAGGAAGTTATTTG | 1880 |
| ATCACCAGCCTTCCTGTGGGACCGGAAAGGCAGTAG | 2720 |
| GCTTGGCAGTCAGGAAGGACTTCCTGTTTCTGCTTC | 14400 |
| CTGACCTGCTTCCTCATGGTTGTTTCCTGCCTATTG | 3740 |
| AGAAACGGAAAGAAAGTGACCCCTCCCTTCCTTTCA | 175 |
